Among the data in PubChem BioAssay are growth inhibition, inhibition and outcome values, retold here.

Unmarked numbers belong to inactive results. For some of these results: Potency and affinity values are given separately. Activity calls are given as the source filed them. Unless noted, how the calls were made is not given here.

The nature of experiment [1]: antimalarial activity against Dd2 strain (AID 2302;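 active means growth inhibition above 50% at the single 2 µM test dose, taken to imply half-maximal potency below 2 µM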;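 further: 0% = DMSO untreated growth and 100% = chloroquine plus artemisinin killed control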). The following applies: P. falciparum Dd2 in RBCs, LDH growth readout, 72 h; at 2 µM; hits give high values.
Experiment [2] in a line: human hepatoma cell viability loss – ATP luminescence, cytotoxicity control for P. falciparum antimalarial project, primary screen (AID 2303;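 active means inhibition above 50%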;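 further: 0% = DMSO wells and 100% = digitonin-killed cells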). The following applies: HepG2 viability, 24-48 h, at 10 µM, hits give high values.
Experiment [3] has as its target L-lactate dehydrogenase (Plasmodium falciparum (isolate CDC / Honduras)) (UniProt Q27743). The experiment can be described thus: PfLDH activity inhibition – cell lysate, 3D7 strain, counter-screen for P. falciparum growth inhibition project (AID 2304).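 Further: 0% = vehicle and 100% = reference inhibitor.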 To be noted: P. falciparum 3D7 crude extract, LDH APAD/NBT absorbance; at 2 µM; hits give high values. In general terms: A counterscreen serves to expose hits that act by an unwanted route or on another target.

Experiment [4] in a line: inhibition of 3D7 malaria parasite growth – strain 3D7 (AID 2306).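 Further: 0% = DMSO wells and 100% = chloroquine plus artemisinin control wells.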 To be noted: P. falciparum 3D7 erythrocytic growth, LDH absorbance, 72 h; at 2 µM; hits give high values.
The target of experiment [5] is Calcium-dependent protein kinase 1 (Plasmodium falciparum (isolate 3D7)) (UniProt P62344). The experiment can be described thus: PfCDPK1 kinase inhibitors, biochemical, TCAMS library (AID 1159585; cut-off not given, nearly all actives have IC50 up to about 0.98 µM;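 further: inhibitors leave more ATP so luminescence rises with inhibition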). The following applies: recombinant PfCDPK1, Kinase-Glo ATP depletion luminescence.
Chain of Calcium-dependent protein kinase 1 (Plasmodium falciparum (isolate 3D7)) (P62344 whole entry, looked up): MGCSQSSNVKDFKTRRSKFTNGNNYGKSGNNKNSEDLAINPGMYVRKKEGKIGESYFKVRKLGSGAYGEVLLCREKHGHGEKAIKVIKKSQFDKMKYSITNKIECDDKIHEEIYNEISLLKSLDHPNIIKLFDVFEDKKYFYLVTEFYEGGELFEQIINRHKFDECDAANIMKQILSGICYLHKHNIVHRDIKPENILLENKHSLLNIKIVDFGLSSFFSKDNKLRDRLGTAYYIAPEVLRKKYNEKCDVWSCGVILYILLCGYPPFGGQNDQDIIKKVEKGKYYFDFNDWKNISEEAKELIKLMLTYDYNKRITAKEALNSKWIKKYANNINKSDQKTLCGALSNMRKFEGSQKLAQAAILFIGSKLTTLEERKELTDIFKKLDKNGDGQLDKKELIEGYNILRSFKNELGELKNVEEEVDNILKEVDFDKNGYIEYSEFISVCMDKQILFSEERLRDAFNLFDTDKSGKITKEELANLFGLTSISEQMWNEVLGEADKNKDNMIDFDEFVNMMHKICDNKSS
Experiment [6] has as its target Plasmodium falciparum protein kinase 6 (PK6, PF3D7_1337100) (UniProt Q8IDW1). In words: PfPK6 kinase inhibitors, biochemical, TCAMS library (AID 1159586). The following applies: recombinant PfPK6, Kinase-Glo ATP depletion luminescence. For orientation: Kinase-Glo reads ATP consumption through a luciferase reaction.
The target of experiment [7] is Protein kinase 7 (PK7), Plasmodium falciparum 3D7 (PF3D7_0213400) (UniProt Q7YTF7). The experiment can be described thus: inhibition of Plasmodium PK7 catalytic activity – biochemical, TCAMS antimalarial set, Kinase-Glo luminescence (AID 1159587). To be noted: recombinant PfPK7, Kinase-Glo ATP depletion luminescence.
Chain of Protein kinase 7 (PK7), Plasmodium falciparum 3D7 (PF3D7_0213400) (Q7YTF7 1-343): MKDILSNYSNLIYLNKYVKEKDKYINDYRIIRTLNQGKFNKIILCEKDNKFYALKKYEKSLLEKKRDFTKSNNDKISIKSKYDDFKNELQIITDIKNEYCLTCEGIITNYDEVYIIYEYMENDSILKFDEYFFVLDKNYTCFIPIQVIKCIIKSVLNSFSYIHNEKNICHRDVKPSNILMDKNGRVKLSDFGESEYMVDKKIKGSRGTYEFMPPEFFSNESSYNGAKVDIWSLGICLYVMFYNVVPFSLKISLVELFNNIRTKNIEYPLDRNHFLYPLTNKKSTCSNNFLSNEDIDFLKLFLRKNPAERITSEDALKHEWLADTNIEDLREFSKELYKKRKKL
In experiment [8] the target is Calcium-dependent protein kinase 4 (Plasmodium falciparum (isolate 3D7)) (UniProt Q8IBS5). The experiment can be described thus: PfCDPK4 kinase inhibitors, biochemical, TCAMS library (AID 1159588; cut-off not given, nearly all actives have IC50 up to about 0.91 µM). The following applies: recombinant PfCDPK4, Kinase-Glo ATP depletion luminescence.
Chain of Calcium-dependent protein kinase 4 (Plasmodium falciparum (isolate 3D7)) (Q8IBS5 whole entry, looked up): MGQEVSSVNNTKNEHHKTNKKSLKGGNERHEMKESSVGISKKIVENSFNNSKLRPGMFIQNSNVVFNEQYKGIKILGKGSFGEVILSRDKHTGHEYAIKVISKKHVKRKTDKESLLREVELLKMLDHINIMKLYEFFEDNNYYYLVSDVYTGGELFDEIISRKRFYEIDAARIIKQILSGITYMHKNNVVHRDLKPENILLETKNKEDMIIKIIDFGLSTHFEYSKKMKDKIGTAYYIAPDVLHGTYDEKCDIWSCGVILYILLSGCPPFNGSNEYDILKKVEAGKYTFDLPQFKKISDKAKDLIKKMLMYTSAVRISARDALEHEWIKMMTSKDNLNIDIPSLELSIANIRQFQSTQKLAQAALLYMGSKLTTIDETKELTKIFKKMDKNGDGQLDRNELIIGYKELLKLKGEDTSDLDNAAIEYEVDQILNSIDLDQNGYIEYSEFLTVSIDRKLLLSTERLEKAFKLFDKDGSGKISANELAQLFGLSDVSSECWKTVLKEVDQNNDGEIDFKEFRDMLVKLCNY

Chain of L-lactate dehydrogenase (Plasmodium falciparum (isolate CDC / Honduras)) (Q27743 whole entry, looked up): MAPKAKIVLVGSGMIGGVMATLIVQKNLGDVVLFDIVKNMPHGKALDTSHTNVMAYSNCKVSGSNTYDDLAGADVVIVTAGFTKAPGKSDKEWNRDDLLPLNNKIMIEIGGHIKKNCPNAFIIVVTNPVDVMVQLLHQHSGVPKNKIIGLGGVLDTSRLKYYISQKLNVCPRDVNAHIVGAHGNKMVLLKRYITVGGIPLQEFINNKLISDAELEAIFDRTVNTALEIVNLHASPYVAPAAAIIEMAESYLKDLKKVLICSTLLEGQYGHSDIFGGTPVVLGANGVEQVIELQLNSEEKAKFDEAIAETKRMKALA
Chain of Plasmodium falciparum protein kinase 6 (PK6, PF3D7_1337100) (Q8IDW1 1-305): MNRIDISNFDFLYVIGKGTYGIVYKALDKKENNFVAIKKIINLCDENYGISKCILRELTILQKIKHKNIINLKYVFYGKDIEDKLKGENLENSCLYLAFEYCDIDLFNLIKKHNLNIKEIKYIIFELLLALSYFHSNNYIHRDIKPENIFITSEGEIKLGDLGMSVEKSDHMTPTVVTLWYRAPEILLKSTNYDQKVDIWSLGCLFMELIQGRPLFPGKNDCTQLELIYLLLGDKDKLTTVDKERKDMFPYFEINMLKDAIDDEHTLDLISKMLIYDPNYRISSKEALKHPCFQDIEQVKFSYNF

Turning to `Fc1ccc2nc(-c3ccc(-c4ccc(CN5CCN(CCN6CCOCC6)CC5)cc4)cc3)[nH]c2c1`, the growth inhibition is 100% (active) in experiment [1] and 101% (active) in experiment [4]. For the same compound, the inhibition in experiment [2] was 38%; in experiment [3] it was -5%. Besides, the outcome in experiment [5], in experiment [6], in experiment [7] and in experiment [8] was inactive.

For `COc1ccc(NC(=O)Nc2cccc(-c3cccc(-c4nc5ccc(F)cc5[nH]4)c3)c2)cc1`, the growth inhibition in experiment [1] was 39%; in experiment [4], 99% (active). Also, the inhibition is 59% (active) in experiment [2] and 5% in experiment [3]. Further, the result in experiment [5], in experiment [6], in experiment [7] and in experiment [8] was inactive.

With `N#Cc1ccc(CNCCCCCCNCc2ccc(C#N)c3ccccc23)c2ccccc12`, the growth inhibition was 96% (active) in experiment [1] and 102% (active) in experiment [4]. Also, the inhibition in experiment [2] is 51% (active); in experiment [3], -3%. For the same compound, the outcome in experiment [5], in experiment [6], in experiment [7] and in experiment [8] was inactive.

Turning to `CCCn1cnc2cc(C(=O)Nc3ccc(-c4cccc(CN(C)C)c4)cc3)ccc2c1=O`, the growth inhibition in experiment [1] is 6%; in experiment [4], 95% (active). Also, the inhibition in experiment [2] was 26%; in experiment [3], -6%. For the same compound, the outcome in experiment [5], in experiment [6], in experiment [7] and in experiment [8] was inactive.

As to `CC(=O)Nc1ccc(C(=O)Nc2cccc(-c3cccc(-c4nc5ccc(F)cc5[nH]4)c3)c2)cn1`, the growth inhibition in experiment [1] is 98% (active); in experiment [4] it was 99% (active). Also, the figures for the inhibition in experiment [2] and in experiment [3] were -5% and 1%, respectively. The result in experiment [5], in experiment [6], in experiment [7] and in experiment [8] was inactive.

For the compound `CC(O)c1cccc(-c2ccc(Nc3ccnc4cc(-c5nccs5)ccc34)cc2)c1` (stereo not given), the growth inhibition is 69% (active) in experiment [1] and 91% (active) in experiment [4]. The inhibition was 31% in experiment [2] and -1% in experiment [3]. Also, the outcome in experiment [5], in experiment [6], in experiment [7] and in experiment [8] was inactive.

As for `CCCCCCCN1CC[C@@H](CCCc2ccnc3ccc(OCCCCNC(N)=O)cc23)[C@@H](CC)C1`, the growth inhibition in experiment [1] is 18%; in experiment [4] it was 93% (active). The inhibition in experiment [2] is 41%; in experiment [3], -3%. The result in experiment [5], in experiment [6], in experiment [7] and in experiment [8] was inactive.

Take `CC(C)(C)OC(=O)NCc1ccc(Nc2nnc(-c3cccc(C(=O)NCCC(c4ccccc4)c4ccccc4)c3)o2)cc1`: the growth inhibition in experiment [1] was 89% (active); in experiment [4], 100% (active). Besides, the inhibition in experiment [2] is -4%; in experiment [3], -2%. Moreover, the outcome in experiment [5], in experiment [6], in experiment [7] and in experiment [8] was inactive.

Take `Cc1cc(C)cc(CC(=O)N2CCC(n3c(C)nc4ccc(C)cc43)CC2)c1`: the growth inhibition in experiment [1] and in experiment [4] was 100% (active) throughout. The inhibition in experiment [2] was 52% (active); in experiment [3], 6%. Besides, the outcome in experiment [5], in experiment [6], in experiment [7] and in experiment [8] was inactive.

As to `COc1cc(OCCCN(C)Cc2ccc(OC)c(OC)c2)ccc1NC(=O)c1cccc2c(=O)c3cccc(F)c3[nH]c12`, the growth inhibition in experiment [1] is 62% (active); in experiment [4], 94% (active). Moreover, the inhibition was 10% in experiment [2] and -5% in experiment [3]. In addition, the result in experiment [5], in experiment [6], in experiment [7] and in experiment [8] was inactive.

Turning to `COc1cc(-c2ccc(-c3cnc(N)nc3OC)[nH]2)cc(OC)c1OC`, the growth inhibition is 54% (active) in experiment [1] and 101% (active) in experiment [4]. The inhibition is -3% in experiment [2] and -2% in experiment [3]. The outcome in experiment [5], in experiment [6], in experiment [7] and in experiment [8] was inactive.

On to `O=C(c1cc(C(=O)Nc2ccccc2F)c(=O)n(-c2ccccc2F)c1)c1cc(Cl)ccc1O`, for which the growth inhibition was 80% (active) in experiment [1] and 98% (active) in experiment [4]. Further, the inhibition in experiment [2] was 2%; in experiment [3], 5%. Further, the outcome in experiment [5], in experiment [6], in experiment [7] and in experiment [8] was inactive.

On to `O=C(NCC1CCN(C/C=C/c2ccccc2)CC1)Nc1ccc(Oc2ccccc2)cc1`, for which the figures for the growth inhibition in experiment [1] and in experiment [4] were 11% and 83% (active), respectively. Besides, the inhibition in experiment [2] is 40%; in experiment [3], -3%. Besides, the outcome in experiment [5], in experiment [6], in experiment [7] and in experiment [8] was inactive.

On to `Cc1cc(O)c(CN(C)Cc2ccc3c(c2)OCCO3)cc1C(C)C`, for which the results for the growth inhibition in experiment [1] and in experiment [4] were 47% and 98% (active), respectively. For the same compound, the inhibition in experiment [2] is 10%; in experiment [3] it was -3%. Moreover, the result in experiment [5], in experiment [6], in experiment [7] and in experiment [8] was inactive.

In the case of `COc1cc(Cc2cnc(N)nc2N)cc(OCC(C)(C)C(=O)O)c1OC`, the growth inhibition is -4% in experiment [1] and 89% (active) in experiment [4]. Further, the inhibition in experiment [2] is -3%; in experiment [3] it was -2%. For the same compound, the outcome in experiment [5], in experiment [6], in experiment [7] and in experiment [8] was inactive.

Turning to `O=C(Nc1ccc(F)cc1)c1cnc(N2CCN(c3ccncc3)CC2)c(Cl)c1`, the figures for the growth inhibition in experiment [1] and in experiment [4] were 81% (active) and 100% (active), respectively. Besides, the inhibition in experiment [2] is 41%; in experiment [3], -3%. The outcome in experiment [5], in experiment [6], in experiment [7] and in experiment [8] was inactive.

Regarding `CC1(C)N=C(N)NC(Nc2ccc(Cl)cc2)=N1`, the growth inhibition in experiment [1] was -1%; in experiment [4] it was 97% (active). For the same compound, the inhibition is 8% in experiment [2] and -2% in experiment [3]. The outcome in experiment [5], in experiment [6], in experiment [7] and in experiment [8] was inactive.

Consider `NC(N)=Nc1nc(-c2cccc(NC(=O)C(F)(F)F)c2)cs1`, for which the growth inhibition is 24% in experiment [1] and 94% (active) in experiment [4]. Also, the inhibition was -4% in experiment [2] and -2% in experiment [3]. Further, the result in experiment [5], in experiment [6], in experiment [7] and in experiment [8] was inactive.

Consider `CN(C)c1ccc(-c2csc(C(=O)NC3CCCCN(CCC(C)(C)C)C3)c2)cc1` (stereo not given), for which the growth inhibition in experiment [1] is 68% (active); in experiment [4] it was 91% (active). Moreover, the values for the inhibition in experiment [2] and in experiment [3] were 10% and 4%, respectively. Also, the outcome in experiment [5], in experiment [6], in experiment [7] and in experiment [8] was inactive.

In the case of `Cc1cccc2[nH]c(-c3cccc(-c4cccc(CNCCNC(=O)c5ccnn5C)c4)c3)nc12`, the growth inhibition in experiment [1] is 71% (active); in experiment [4], 100% (active). The inhibition is 26% in experiment [2] and -3% in experiment [3]. Besides, the outcome in experiment [5], in experiment [6], in experiment [7] and in experiment [8] was inactive.

Broadly, the inhibition is the relative decrease from the control value, in per cent.
